The test in a line: Parental Cell Counter Screen Assay for Epigenetic Modulators: Hit Validation. As to conditions: mouse c127i parental cells, 30 h; Potency: fluorescent cell count; fluorescent cell count: stronger effect = higher value, concentration not given here. The text has this:
NIH Molecular Libraries Screening Centers Network [MLSCN] NIH Chemical Genomics Center [NCGC] MLSCN Grant: 1 X01 MH079860-01 Assay Provider: Elisabeth D. Martinez, University of Texas SW Medical Center NCGC Assay Overview: This assay is a counter screen for the Locus Derepression (LDR) assay (PubChem AID 1865). The LDR assay detects the derepression of a GFP reporter that is stably integrated in a region of the genome of murine c127i mammary cells that is presumably silenced. Compounds that cause derepression of the locus to express GFP are identified by enumerating GFP positive cells using a laser-scanning microplate cytometer. […] Compounds active in the parental c127i cells are likely fluorescent.
NCGC Assay Protocol Summary: Three hundred cells in 5 uL per well were dispensed into black, clear-bottom 1536-well plates. Twenty-three nL compound was transferred to the assay plate and cells were incubated 30 hours at 37 C. Medium was removed, cells were washed two times with PBS, and fluorescent cells were enumerated as objects between the sizes of 20 to 120 um width and depth using a laser-scanning microplate imager (Acumen Explorer Ex3, TTP Labtech). For further details, see Johnson, RL, Huang, W, Jadhav, A, Austin, CP, Inglese, J, Martinez, ED (2008). A quantitative high-throughput screen identifies potential epigenetic modulators of gene expression. Anal Biochem 375: 237-48.

The other results are listed elsewhere or left out. Results filed as inconclusive are left out. Values without a mark were called inactive. Active and inactive are the calls of the source. Calls follow the shape of the dose curve; as a rule, active = well fitted activation curve with a large enough effect; inconclusive = small, poorly fitted or top-dose-only effect; inactive = flat fitted curve, though single readings scatter.

`Cc1cccn2c(=O)c(/C=C3\SC(=S)N(CC(C)C)C3=O)c(NCCCOC(C)C)nc12`: the Potency was 2.51 µM (active).
Regarding `Cc1ccc(/C=N/NC(=S)Nc2cccc(S(=O)(=O)N(C)C)c2)o1`, the fluorescent cell count was 2%.

(Values after PubChem BioAssay AID493065 (National Center for Advancing Translational Sciences (NCATS), 2011).)
